Screening data deposited in PubChem BioAssay by several laboratories.
Sampled rows, rich in hits. Any-hit rate of the full collection: about 1.7%.
MOR-DOR inv ag-1: inverse agonists of human mu-delta opioid receptor heterodimerization; P35372+P41143; cell-based MOR-DOR heterodimer luminescence, inverse agonism; inhibition, % at 9.3 µM; actives 0.21% (n = 340,000); in the data active = inhibition above about 22%, passing the limit was not always enough
beta cell repl: MIN6 beta-cell proliferation induction; MIN6 cells proliferation, ATPlite luminescence, 48 h; cells starved in 0.2% serum; 100% = growth in 10% serum; proliferation, % at 10 µM; actives 0.29% (n = 330,000); AID 2380;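 active = compounds whose signal lies at least 3.5 SD above the mean of all wells on their plate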
V-ATPase pH: regulators of yeast V-ATPase proton transport | S. cerevisiae, pHLuorin cytosolic pH fluorescence | actives 0.37% (n = 350,000) | response, % at 10 µM; in the data active = response mostly above about 7.3%, no sharp cut-off; inactive = mostly below about 5.4%; also: actives read high
MOR-DOR ag: agonists of human mu-delta opioid receptor heterodimerization | P35372+P41143 | cells, OPRM1-OPRD1 heterodimerization, luminescence | activation, % at 9.3 µM | actives 0.3% (n = 340,000) | AID 504326; in the data active = activation above about 18%
HTR5A ag ctr: HTR5A agonism, opioid heterodimer counter-screen; P47898; HTR5A agonist assay, luminescence, cell-based; activation, % at 9.3 µM; actives 0.61% (n = 340,000); AID 504692; in the data active = activation mostly above about 9.5%, no sharp cut-off; inactive = mostly below about 7.6%
Target sequence (P47898 whole entry, looked up): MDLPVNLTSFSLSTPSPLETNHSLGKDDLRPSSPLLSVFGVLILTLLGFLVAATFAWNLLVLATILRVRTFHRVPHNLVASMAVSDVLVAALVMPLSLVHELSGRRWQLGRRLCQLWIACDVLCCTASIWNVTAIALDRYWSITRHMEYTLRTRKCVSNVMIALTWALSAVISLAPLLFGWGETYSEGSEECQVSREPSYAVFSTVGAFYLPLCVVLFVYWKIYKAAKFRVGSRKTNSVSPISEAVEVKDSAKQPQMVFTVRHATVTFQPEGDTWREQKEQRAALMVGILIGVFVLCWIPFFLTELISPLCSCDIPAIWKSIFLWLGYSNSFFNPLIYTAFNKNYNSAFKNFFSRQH
HTR5A inv ag: HTR5A inverse agonism, opioid heterodimer counter-screen | P47898 | HTR5A cell line, luminescence | inhibition, % at 9.3 µM | actives 0.083% (n = 340,000); in the data active = inhibition mostly above about 23%, no sharp cut-off; inactive = mostly below about 18%
MOR-DOR inv ag-2: inverse agonist of OPRM1-OPRD1 heterodimerization in HTR5A counter-screen | shares compounds with HTR5A inv ag | U2OS counter-screen cells, complementation luminescence | inhibition, % at 9.3 µM | 190 tested, under 10 active | AID 504912
HTR5A inv confrm: confirmation of human HTR5A inverse agonists; inhibition, % at 9.3 µM; 190 tested, under 10 active; AID 504916; HTR5A-expressing cells, inverse agonism, luminescence; shares compounds with HTR5A inv ag
A number is an active result. Unless noted, no rule for the calls is given here.

How did O=C1CC(N2CCN(c3ccc(F)cc3)CC2)C(=O)N1Cc1ccc(N2CCCC2=O)cc1 (stereo not drawn) do in these assays?
MOR-DOR inv ag-1: inactive; V-ATPase pH: inactive; MOR-DOR ag: inactive; HTR5A ag ctr: inactive; HTR5A inv ag: inactive

What do the screens show for `COc1ccc(CN(C)CCCn2cnc(C(=O)Nc3ccc(C)c(C)c3)n2)cc1OC`?
MOR-DOR inv ag-1: inactive; V-ATPase pH: inactive; MOR-DOR ag: inactive; HTR5A ag ctr: inactive; HTR5A inv ag: inactive

How did CCOc1ccc(S(=O)(=O)n2ccc(C)n2)cc1 do in these assays?
MOR-DOR inv ag-1: inactive; beta cell repl: inactive; V-ATPase pH: inactive; MOR-DOR ag: inactive; HTR5A ag ctr: inactive; HTR5A inv ag: 25.8; MOR-DOR inv ag-2: inactive; HTR5A inv confrm: inactive

Results for COc1ccc(NC(=O)c2ccc(NC(=O)c3nc4nccc(C)n4n3)cc2)cc1 ?
MOR-DOR inv ag-1: inactive; beta cell repl: inactive; V-ATPase pH: inactive; MOR-DOR ag: inactive; HTR5A ag ctr: inactive; HTR5A inv ag: 36.0; MOR-DOR inv ag-2: inactive; HTR5A inv confrm: inactive

How did CCN(CC)CCNC(=O)c1ccc(NC(=O)c2ccc(F)cc2F)cc1 do in these assays?
MOR-DOR inv ag-1: inactive; beta cell repl: inactive; V-ATPase pH: inactive; MOR-DOR ag: inactive; HTR5A ag ctr: inactive; HTR5A inv ag: inactive

Results for FC(F)Oc1ccccc1NC(=S)NCCc1ccccc1 ?
MOR-DOR inv ag-1: inactive; beta cell repl: inactive; V-ATPase pH: inactive; MOR-DOR ag: inactive; HTR5A ag ctr: inactive; HTR5A inv ag: 45.2; MOR-DOR inv ag-2: inactive; HTR5A inv confrm: inactive

Results for COc1ccccc1-c1nnc(NC(=O)CCS(=O)(=O)c2ccccc2)o1 ?
MOR-DOR inv ag-1: inactive; beta cell repl: inactive; V-ATPase pH: inactive; MOR-DOR ag: inactive; HTR5A ag ctr: inactive; HTR5A inv ag: 39.5; MOR-DOR inv ag-2: inactive; HTR5A inv confrm: inactive

How did C/C(=N\Nc1cc(-c2ccccc2)nc(-c2ccccc2)n1)c1ccc(O)c(C)c1 do in these assays?
MOR-DOR inv ag-1: inactive; beta cell repl: inactive; V-ATPase pH: inactive; MOR-DOR ag: inactive; HTR5A ag ctr: inactive; HTR5A inv ag: 48.8; MOR-DOR inv ag-2: inactive; HTR5A inv confrm: inactive

Results for O=C(CSc1n[nH]c(=O)n1Cc1ccccc1)Nc1ccc(N2CCOCC2)cc1 ?
MOR-DOR inv ag-1: inactive; beta cell repl: inactive; V-ATPase pH: inactive; MOR-DOR ag: inactive; HTR5A ag ctr: inactive; HTR5A inv ag: inactive

What do the screens show for `Oc1c(C(Nc2ccccn2)c2cccnc2)cc(Cl)c2cccnc12` (stereo not drawn)?
MOR-DOR inv ag-1: inactive; beta cell repl: inactive; V-ATPase pH: inactive; MOR-DOR ag: inactive; HTR5A ag ctr: inactive; HTR5A inv ag: 53.7; MOR-DOR inv ag-2: 55.5; HTR5A inv confrm: 76.7

How did CCOc1ccc(Br)cc1S(=O)(=O)NC(=O)c1ccccc1 do in these assays?
MOR-DOR inv ag-1: inactive; beta cell repl: inactive; V-ATPase pH: inactive; MOR-DOR ag: inactive; HTR5A ag ctr: inactive; HTR5A inv ag: inactive

Results for N#CC(C#N)=C(N)/C(C#N)=C/c1cc(O)c(O)c(O)c1 ?
MOR-DOR inv ag-1: inactive; beta cell repl: inactive; V-ATPase pH: inactive; MOR-DOR ag: inactive; HTR5A ag ctr: inactive; HTR5A inv ag: 29.9; MOR-DOR inv ag-2: inactive; HTR5A inv confrm: inactive

What do the screens show for `CCN(CC(=O)Nc1ccc2c(c1)OCCO2)C(=O)c1cc(Cl)nc2ccccc12`?
MOR-DOR inv ag-1: inactive; beta cell repl: inactive; V-ATPase pH: inactive; MOR-DOR ag: inactive; HTR5A ag ctr: inactive; HTR5A inv ag: 33.4; MOR-DOR inv ag-2: inactive; HTR5A inv confrm: inactive

Results for CCCOc1ccc(CCCN=C(N)N)cc1Cl ?
beta cell repl: inactive; V-ATPase pH: inactive

How did COc1cccc(C(=S)N2CCCC2)c1OC do in these assays?
MOR-DOR inv ag-1: inactive; beta cell repl: inactive; V-ATPase pH: inactive; MOR-DOR ag: inactive; HTR5A ag ctr: inactive; HTR5A inv ag: inactive

How did COc1ccc(C(=O)NNC2=NCCCCC2)cc1 do in these assays?
MOR-DOR inv ag-1: inactive; beta cell repl: inactive; V-ATPase pH: inactive; MOR-DOR ag: inactive; HTR5A ag ctr: inactive; HTR5A inv ag: inactive
